The panel holds about 79,000 compounds, 15% with a hit somewhere; the sample as a whole holds those more often. Active and inactive are the calls of the source. Cut-off read from the data, not from the text of the source: active = growth inhibition above about 70%; inactive = the rest.
How the values were obtained:
[1] = NCI Yeast Anticancer Drug Screen. Data for the rad52 strain (AID 147);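 note: 0% = growth of vehicle-treated control cultures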; details: S. cerevisiae rad52 mutant growth inhibition, stronger effect = higher value
Summary of the method: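 Vehicle-treated cultures served as the reference for growth inhibition of compound-exposed yeast bearing a DNA repair mutation.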

[2] = NCI Yeast Anticancer Drug Screen. Data for the wt1 strain (AID 149);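 note: 0% = growth of vehicle-treated wt1 cultures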; details: S. cerevisiae wt1 strain (SPY 50644) growth inhibition, stronger effect = higher value
Summary of the method: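 Compounds are added to wt1 yeast cultures. Growth is then measured. Inhibition is expressed relative to vehicle-treated controls.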

[3] = NCI Yeast Anticancer Drug Screen. Data for the rad50EPP+ strain (AID 151);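 note: 0% = growth of vehicle-treated control cultures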; details: S. cerevisiae rad50 mutant strain, stronger effect = higher value
Summary of the method: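 In this screen, rad50EPP+ yeast were exposed to compounds. Growth inhibition was scored against vehicle-treated controls.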

[4] = NCI Yeast Anticancer Drug Screen. Data for the mgt1 strain (AID 153); details: S. cerevisiae mgt1 mutant growth inhibition, stronger effect = higher value
Summary of the method: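 mgt1 strain exposed; growth vs vehicle control recorded as inhibition.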

[5] = NCI Yeast Anticancer Drug Screen. Data for the mec2-1 strain (AID 157); details: S. cerevisiae mec2-1 strain, stronger effect = higher value
Summary of the method: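 Vehicle-treated cultures served as reference for growth inhibition of compound-exposed mec2-1 yeast.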

[6] = NCI Yeast Anticancer Drug Screen. Data for the rad14 strain (AID 159);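 note: 0% = growth of vehicle-treated control cultures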; details: S. cerevisiae rad14 strain growth inhibition, stronger effect = higher value
Summary of the method: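 A mutant yeast strain defective in DNA damage repair is treated with compound; inhibition of its growth is scored against untreated, vehicle-exposed cultures.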

[7] = NCI Yeast Anticancer Drug Screen. Data for the sgs1 mgt1 strain (AID 161);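 note: 0% = growth of cultures given vehicle only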; details: S. cerevisiae sgs1 mgt1 strain, stronger effect = higher value
Summary of the method: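 Inhibition of yeast growth, normalised to vehicle-treated controls, is reported for a strain bearing genetic alterations in DNA damage repair.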

[8] = NCI Yeast Anticancer Drug Screen. Data for the CLN2oe strain (AID 163);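 note: 0% = growth of vehicle-only control cultures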; details: S. cerevisiae CLN2oe strain, stronger effect = higher value
Summary of the method: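 Inhibition relative to vehicle-treated yeast is reported. Cells: strain with genetic alteration in cell-cycle control, grown with compound.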

[9] = NCI Yeast Anticancer Drug Screen. Data for the cln2 rad14 strain (AID 165);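 note: 0% = growth equal to vehicle treated cultures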; details: S. cerevisiae cln2 rad14 strain, stronger effect = higher value
Summary of the method: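 Each compound was tested on cln2 rad14 yeast. Inhibition of growth was calculated against vehicle-exposed controls.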

[10] = NCI Yeast Anticancer Drug Screen. Data for the bub3 strain (AID 167); details: S. cerevisiae bub3 mutant strain, stronger effect = higher value
Summary of the method: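 Steps: expose the mutant yeast strain to compound; grow alongside vehicle-treated cultures; measure growth; express inhibition against the vehicle cultures.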

[11] = NCI Yeast Anticancer Drug Screen. Data for the wt2 strain (AID 169);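 note: 0% = growth of vehicle-treated yeast cultures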; details: S. cerevisiae wt2 strain growth inhibition, stronger effect = higher value
Summary of the method: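 Inhibition of yeast growth was determined after compound treatment, normalised to controls receiving only vehicle.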

[12] = NCI Yeast Anticancer Drug Screen. Data for the mlh1 strain (AID 171);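 note: 0% = growth of vehicle-treated control cultures of the same strain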; details: S. cerevisiae mlh1 strain growth inhibition, stronger effect = higher value
Summary of the method: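 Vehicle-normalised growth inhibition of a repair- or checkpoint-altered yeast strain following compound treatment.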

[13] = NCI Yeast Anticancer Drug Screen. Data for the sgs1 strain (AID 173);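 note: 0% = growth of vehicle-only control cultures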; details: S. cerevisiae sgs1 mutant, stronger effect = higher value
Summary of the method: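 Screen format: yeast with repair or checkpoint alterations, compound exposure, growth read relative to vehicle.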

[14] = NCI Yeast Anticancer Drug Screen. Data for the mlh1 rad18 strain (AID 175); details: S. cerevisiae mlh1 rad18 strain growth inhibition, stronger effect = higher value
Summary of the method: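 Vehicle-treated cultures served as the reference for growth inhibition in a yeast strain carrying DNA damage repair alterations exposed to each compound.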

[15] = NCI Yeast Anticancer Drug Screen. Data for the rad18 strain (AID 177); details: S. cerevisiae rad18 mutant growth inhibition, stronger effect = higher value
Summary of the method: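 Test articles were incubated with altered yeast defective in DNA damage repair. Results are given as inhibition of growth versus vehicle.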

[16] = NCI Yeast Anticancer Drug Screen. Data for the rad50 strain (AID 155);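 note: 0% = growth of vehicle-only cultures of the same strain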; details: S. cerevisiae rad50 strain growth inhibition, stronger effect = higher value
Summary of the method: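 Inhibition values express reduced yeast growth in compound-treated cultures relative to vehicle-treated controls.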

[17] = at 5.0 µM (retest, dose inferred, filed as 0.5)
[18] = at 50.0 µM (retest, dose inferred, filed as 5.0)

Measured: growth inhibition

O=P(CCCCP(=O)(c1ccccc1)c1ccccc1)(c1ccccc1)c1ccccc1.[Cl][Sn]([Cl])([c]1ccccc1)[c]1ccccc1
inactive: [1]; at 1.2 µM -4% | [1]; at 3.7 µM 26% | [2]; at 1.2 µM -6% | [2]; at 3.7 µM 3% | [2]; at 11.0 µM 26% | [3]; at 1.2 µM 8% | [3]; at 3.7 µM -1% | [3]; at 11.0 µM 2% | [3]; at 33.0 µM 14% | [3]; at 100.0 µM 15% | [4]; at 1.2 µM 13% | [4]; at 3.7 µM 24% | [5]; at 1.2 µM 11% | [5]; at 3.7 µM 22% | [5]; [17] 48% | [6]; at 1.2 µM 4% | [6]; at 3.7 µM 16% | [8]; at 1.2 µM -16% | [8]; at 3.7 µM -27% | [8]; at 11.0 µM 15% | [9]; [17] 15% | [10]; at 1.2 µM 7% | [10]; at 3.7 µM -3% | [10]; [17] 67% | [10]; at 11.0 µM 50% | [11]; at 1.2 µM -51% | [11]; at 3.7 µM -35% | [11]; at 11.0 µM 43% | [12]; at 1.2 µM 3% | [12]; at 3.7 µM 9% | [13]; at 1.2 µM 0% | [13]; at 3.7 µM 15% | [13]; at 11.0 µM 68% | [15]; at 1.2 µM 3% | [15]; at 3.7 µM 16%
active: [1]; at 11.0 µM 74% | [1]; at 33.0 µM 96% | [1]; at 100.0 µM 97% | [2]; at 33.0 µM 93% | [2]; at 100.0 µM 96% | [4]; at 11.0 µM 74% | [4]; at 33.0 µM 96% | [4]; at 100.0 µM 97% | [5]; at 11.0 µM 70% | [5]; at 33.0 µM 95% | [5]; [18] 98% | [5]; at 50.0 µM 87.8% | [5]; at 100.0 µM 96% | [6]; at 11.0 µM 78% | [6]; at 33.0 µM 94% | [6]; at 100.0 µM 96% | [7]; [17] 83% | [7]; [18] 98% | [7]; at 50.0 µM 87.3% | [8]; at 33.0 µM 91% | [8]; at 100.0 µM 95% | [9]; [18] 97% | [9]; at 50.0 µM 81.8% | [10]; at 33.0 µM 93% | [10]; [18] 98% | [10]; at 50.0 µM 87.5% | [10]; at 100.0 µM 96% | [11]; at 33.0 µM 92% | [11]; at 100.0 µM 96% | [12]; at 11.0 µM 80% | [12]; at 33.0 µM 96% | [12]; at 100.0 µM 97% | [13]; at 33.0 µM 96% | [13]; at 100.0 µM 97% | [14]; [17] 84% | [14]; [18] 96% | [14]; at 50.0 µM 89.5% | [15]; at 11.0 µM 82% | [15]; at 33.0 µM 95% | [15]; at 100.0 µM 96%

CC1=C2C(=C[C@@](C)(CO)[C@@H]2O)C(=O)[C@](C)(O)C12CC2
inactive: [1]; at 1.2 µM 2% | [1]; at 3.7 µM 9% | [1]; at 11.0 µM 21% | [1]; at 33.0 µM 42% | [2]; at 1.2 µM 1% | [2]; at 3.7 µM -1% | [2]; at 11.0 µM 0% | [2]; at 33.0 µM 0% | [2]; at 100.0 µM 25% | [3]; at 1.2 µM -3% | [3]; at 3.7 µM -1% | [3]; at 11.0 µM 1% | [3]; at 33.0 µM -2% | [3]; at 100.0 µM 1% | [4]; at 1.2 µM -3% | [4]; at 3.7 µM -1% | [4]; at 11.0 µM 0% | [4]; at 33.0 µM 2% | [4]; at 100.0 µM 0% | [16]; at 1.2 µM 2% | [16]; at 3.7 µM 2% | [16]; at 11.0 µM 11% | [16]; at 33.0 µM 31% | [16]; at 50.0 µM 33.8% | [5]; at 1.2 µM 0% | [5]; at 3.7 µM 0% | [5]; at 11.0 µM 1% | [5]; at 33.0 µM 13% | [5]; at 50.0 µM 22.9% | [5]; at 100.0 µM 48% | [6]; at 1.2 µM 1% | [6]; at 3.7 µM -1% | [6]; at 11.0 µM 4% | [6]; at 33.0 µM 13% | [6]; at 100.0 µM 41% | [7]; at 50.0 µM 44% | [8]; at 1.2 µM -5% | [8]; at 3.7 µM -8% | [8]; at 11.0 µM -10% | [8]; at 33.0 µM -13% | [8]; at 100.0 µM -5% | [9]; at 50.0 µM 22.6% | [10]; at 1.2 µM -4% | [10]; at 3.7 µM -5% | [10]; at 11.0 µM -7% | [10]; at 33.0 µM -10% | [10]; at 50.0 µM -41% | [10]; at 100.0 µM -12% | [11]; at 1.2 µM -2% | [11]; at 3.7 µM 0% | [11]; at 11.0 µM 0% | [11]; at 33.0 µM 0% | [11]; at 100.0 µM 1% | [12]; at 1.2 µM 0% | [12]; at 3.7 µM 1% | [12]; at 11.0 µM 2% | [12]; at 33.0 µM 3% | [12]; at 100.0 µM 7% | [13]; at 1.2 µM 3% | [13]; at 3.7 µM 10% | [13]; at 11.0 µM 24% | [13]; at 33.0 µM 50% | [14]; at 50.0 µM 11.7% | [15]; at 1.2 µM 37%
active: [1]; at 100.0 µM 74% | [16]; at 100.0 µM 70% | [13]; at 100.0 µM 73% | [15]; at 3.7 µM 74% | [15]; at 11.0 µM 90% | [15]; at 33.0 µM 93% | [15]; at 100.0 µM 95%

— PubChem BioAssay (NCI)
